Most compounds without a hit are left out; they make up all but 4% or so of the library.
Beta apoptosis = inhibitors of cytokine-induced beta cell apoptosis, primary screen, luminescence; INS-1E cytokine-induced death, ATP luminescence, 48 h; percent of positive-control rescue, neutral wells zero; protection from apoptosis, % (no concentration beside the values); 300,000 tested, 0.8% active; AID 435005, 2010;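 active = Every replicate reaches about 75%, or at least half do and their mean reaches it too, limit read from the data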;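 also: higher means more ATP so stronger rescue from cytokine killing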
697 NFkB inh = inhibitors of PMA/ionomycin-induced NF-kB reporter, 697 cells, primary screen, B-cell NF-kB inhibitor project, cell-based, luminescence, uHTS | inhibition, % at 4 µM | 330,000 tested, 0.33% active | 697 B-cell NF-kB luciferase reporter, 16 h; in the data active = inhibition above about 35%
Jurkat NFkB inh = inhibitors of induced NF-kB luciferase reporter, primary screen, TCR NF-kB activation inhibitor project, cell-based, luminescence, uHTS | 330,000 tested, 0.53% active | inhibition, % at 4 µM | Jurkat, PMA/ionomycin-induced NF-kB luciferase reporter; in the data active = inhibition above about 50%
Gli-Sufu block = Gli-Sufu pathway antagonists, primary screen, luciferase luminescence, Sufu-KO-LIGHT cells, uHTS; Sufu-KO-LIGHT fibroblasts, Gli luciferase reporter luminescence; inhibition, % at 5 µM; AID 588413, 2011; 340,000 tested, 0.74% active;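 active = inhibition above about 55%, limit read from the data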
Mdm2-MdmX inh = inhibitors of human Mdm2-MdmX association, primary screen, cell-based, luminescence, split luciferase, SaOS-2, uHTS; Protein Mdm4 (Homo sapiens) + E3 ubiquitin-protein ligase Mdm2 (Homo sapiens), …; SaOS-2 split-luciferase Mdm2/MdmX complementation; inhibition, % at 8 µM; 330,000 tested, 3% active; AID 485346, 2010;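 active = inhibition of at least 50% at 8 µM in the primary screen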
Gli-Sufu confirm = Gli-SUFU pathway antagonists, confirmation, single concentration, luciferase luminescence, Sufu-KO-LIGHT cells. 2,500 tested, 40% active. shares compounds with Gli-Sufu block. Gli luciferase reporter. inhibition, % at 5 µM;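 active = mean inhibition at 5 µM reaching about 45%, limit read from the data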
Gli cytotox = cytotoxicity in Sufu-KO-LIGHT cells, confirmation, cytotoxicity control for Gli-SUFU antagonist project, cell-based, ATP luminescence, single concentration | shares compounds with Gli-Sufu block | cytotoxicity, % at 5 µM | 2,500 tested, 32% active | AID 651994, 2013;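 active = mean cytotoxicity at 5 µM above about 25%, limit read from the data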;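 also: cells exposed to compound overnight for roughly 16 to 18 hours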
Wnt3a counter = Wnt3a reporter signal inhibition, confirmation, counter-screen for Gli-SUFU antagonist project, Wnt-LIGHT cells, luminescence, single concentration. Wnt3a-driven luciferase reporter. inhibition, % at 6.25 µM. 2,500 tested, 20% active. shares compounds with Gli-Sufu block;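 active = mean inhibition above about 25%, limit read from the data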
Each line names hits and unclear results; the compound was inactive in the other large screens (follow-up assays come after a bar, where shown).

O=C(C[C@@H]1C/C=C\C[C@H](NC(=O)OCC2c3ccccc3-c3ccccc32)C(=O)OC[C@H]2CCCN2C1=O)N[C@H](CO)Cc1ccccc1	Gli-Sufu block 68 | Gli-Sufu confirm 65 | Gli cytotox inactive | Wnt3a counter inactive
CCN1C(=O)[C@H]2[C@@H](c3ccc(C)cc3)N3C(=O)N(c4cccc(F)c4)C(=O)[C@@]3(C)[C@H]2C1=O	none
O=C(CSc1nccc(=O)[nH]1)Nc1cc(C(F)(F)F)ccc1N1CCOCC1	none
CN1/C(=C\C(=S)NC(=O)c2cccc(Br)c2)C(C)(C)c2ccccc21	Beta apoptosis 116.1, Gli-Sufu block 72.3 | Gli-Sufu confirm 56.0 | Gli cytotox inactive | Wnt3a counter inactive
Cn1nccc1C(=O)N1CCCC(C(=O)c2cccc3ccccc23)C1 (centres undefined)	Gli-Sufu block 72.2 | Gli-Sufu confirm inactive | Gli cytotox inactive | Wnt3a counter inactive
CNCc1ccccc1Sc1cccc(O)c1	none
O=C(c1ccccc1)N1CCN(C(=O)c2nn3c(C(F)(F)F)cc(-c4ccco4)nc3c2Br)CC1	none
COc1cc(/C=C/C(=O)N2CCCC2)cc(OC)c1OC	none
CC1CCN(c2ccccc2NC(=S)NC(=O)c2ccc(-c3cccc([N+](=O)[O-])c3)o2)CC1	Gli-Sufu block 79 | Gli-Sufu confirm 86 | Gli cytotox 32 | Wnt3a counter inactive
CN(C)c1cccc(C(=O)NCc2ccc3c(c2)OCO3)c1	none (no result: Beta apoptosis)
Cn1c(C(=O)NC2CCCC2)cc2c(=O)n(C)c3ccccc3c21	Gli-Sufu block 99 (no result: 697 NFkB inh, Jurkat NFkB inh, Mdm2-MdmX inh) | Gli-Sufu confirm inactive | Gli cytotox inactive | Wnt3a counter inactive
CS(=O)(=O)N1c2ccccc2[C@]2(Br)C[C@H]3C(=O)N[C@@H](Cc4ccccc4)C(=O)N3[C@H]12	none
NC(=S)n1[nH]c(-c2ccc([N+](=O)[O-])cc2)c(N=Nc2ccccc2[N+](=O)[O-])c1=O	none (no result: Beta apoptosis, 697 NFkB inh, Jurkat NFkB inh, Mdm2-MdmX inh)
Cc1cc(C)c2[nH]c(=O)c(CN(CC3CCCO3)C(=S)Nc3ccccc3)cc2c1 (centres undefined)	none
CCC1(O)C(=O)OCc2c1cc1n(c2=O)Cc2cc3c(N)cccc3nc2-1 (centres undefined)	Gli-Sufu block 84 (no result: Beta apoptosis, 697 NFkB inh, Jurkat NFkB inh, Mdm2-MdmX inh) | Gli-Sufu confirm 63 | Gli cytotox 49 | Wnt3a counter inactive
CCCC(=O)Nc1c2c(nn1-c1ccc([N+](=O)[O-])cc1)CS(=O)(=O)C2	none
COC(/C(=N/O)c1ccc(Cl)cc1)c1ccccc1 (centres undefined)	Beta apoptosis 100, Gli-Sufu block 64 | Gli-Sufu confirm 60 | Gli cytotox 30 | Wnt3a counter 34
COc1ccc(C(=O)N2CCC(C(=O)O)CC2)c2ccccc12	none
CCCn1c(N2CCN(C(=O)NCc3ccccc3)CC2)nc2ccccc21	Gli-Sufu block 56.6 | Gli-Sufu confirm inactive | Gli cytotox inactive | Wnt3a counter inactive
CCOC(=O)c1c(NC(=O)COc2ncnc3ccccc23)sc(C(C)=O)c1C	Gli-Sufu block 55 | Gli-Sufu confirm inactive | Gli cytotox inactive | Wnt3a counter inactive
c1ccc(-c2nn(-c3ccccc3)[n+](-c3ccccc3)n2)cc1	Gli-Sufu block 63.3 (no result: Beta apoptosis, 697 NFkB inh, Jurkat NFkB inh, Mdm2-MdmX inh) | Gli-Sufu confirm 66.7 | Gli cytotox inactive | Wnt3a counter 32.8
Cc1cc(C)n(-c2nc(NC(C)(C)C)nc(NC(C)(C)C)n2)n1	Beta apoptosis inconclusive
NC(N)=NN=C(c1ccc(F)cc1)c1ccc(C(F)(F)F)cc1	Gli-Sufu block 57 (no result: Beta apoptosis, 697 NFkB inh, Jurkat NFkB inh, Mdm2-MdmX inh) | Gli-Sufu confirm inactive | Gli cytotox 50 | Wnt3a counter inactive

Screening results from PubChem.
